# Assay outcomes (PubChem)
# Hits are enriched below; roughly 0.44% of the tested compounds scored in any of these assays.
# YopH inh: inhibitors of Yersinia enterocolitica YopH tyrosine phosphatase | inhibition, % (concentration not given with the values) | AID 898 | hit rate 0.16% among 140,000 | fluorescence Ex485/Em525; in the data active means inhibition above about 50%
# RmlCD inh mix: mixture blocks RmlC and RmlD coupled enzyme activity; hit rate 0.39% among 110,000; RmlC/RmlD coupled enzyme inhibition, 384-well mixture HTS; inhibition, % at 5.5 µM; in the data active means inhibition above about 30%, passing the limit was not always enough
# RmlCD artifact: shows fluorescent artifact in RmlC/RmlD assay, dose-response counter-screen; shares compounds with RmlCD inh mix; RmlC/RmlD assay fluorescence artifact counter-screen; calls only; hit rate 96% among 360; AID 1696; call rule not given here;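 further: compound alone with no enzyme and no substrates present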
# Starred values were filed as active, the others as inactive; / = no result given; + = active, no number.
SMILES,YopH inh,RmlCD inh mix,RmlCD artifact
Cc1nc2ccc(-c3nc4ccccc4o3)cc2[nH]1,-34,6,/
CCOC(=O)c1c(N)n(CCCOC(=O)c2ccco2)c2nc3ccccc3nc12,-30,34*,+
COCCNc1cc(C)c(C#N)c2nc3ccccc3n12,-26,36*,/
CNC1=C(N(C(C)=O)c2ccc(Br)cc2)C(=O)c2ccccc2C1=O,84*,/,/
O=C(COC(=O)C1CCN(S(=O)(=O)c2cccc3cccnc23)CC1)c1ccccc1,1,/,/
COC1=C(OC)C(=O)C(CCCCCCCCCCO)=C(C)C1=O,/,-13,/
CCOC(=O)c1sc(Nc2nc3c(OC)cccc3s2)nc1C,-38,79*,+
COc1ccc(C2/C=C\CNCC(=O)N2Cc2ccc(F)cc2)cc1 (stereo unspecified),/,8,/
CSc1ccc(/C=N/n2nnnc2N)cc1,-29,69*,+
Cc1ccc(C(=O)NCc2ccccc2)cc1Br,-17,/,/
CCOC(=O)CC(=O)CSc1nc2c(cc1C#N)CCCCCC2,/,64*,+
CC(=O)Oc1cc2cccc(OC(C)=O)c(=O)c2c(OC(C)=O)c1OC(C)=O,/,-3,/
CC(C)n1nc(C(=O)OCn2nnc3ccccc3c2=O)c2ccccc2c1=O,-22,/,/
COc1ccc(C(=O)OC2CCN(C)CC2)cc1,3,-11,/
CC(=O)Oc1cc2oc(=O)c3c(c2cc1Cl)CCC3,-28,/,+
Clc1ccc(C2C3=C(Nc4ncnn42)c2ccccc2CC3)cc1 (stereo unspecified),-9,18,/
CCOC(=O)CC(=O)CSc1nc2c(c(-c3cccs3)c1C#N)CCC2,3,/,/
CC(C)(C)OC(=O)N1CCC2(CC1)Oc1ccc(Cl)cc1C(=O)C21CC(c2ccc(Cl)cc2)=NO1 (stereo unspecified),/,6,/
Nc1ccc2nc(-c3ccc(Cl)cc3)[nH]c2c1,0,9,/
COc1ccc2c(c1)-c1ccccc1S(=O)(=O)N2C(C)=O,-22,131*,+
CC(C)C(=O)N1CCC(CN=CC2=C(O)CC(C)(C)CC2=O)CC1,-17,3,/
N#Cc1cn(Cc2ccccc2)c2ccccc12,0,-13,/
COc1cccc(SCc2noc(C(=O)NCCC(C)C)c2C(=O)NCCC(C)C)c1,/,-18,/
CN(C)c1ccc(-c2noc(C3CCN(S(=O)(=O)c4cccc(Cl)c4)CC3)n2)cc1,-32,6,/
N#Cc1c(N)n(CCOC(=O)c2cccc([N+](=O)[O-])c2)c2nc3ccccc3nc12,-36,45*,+
S=c1[nH]nc(-c2ccco2)n1/N=C/C=C/c1ccccc1,-21,/,/
O=C1c2ccccc2-c2ccc(C(=O)N3CCOCC3)cc21,1,-9,/
